High-throughput results (PubChem BioAssay)
NadD block = inhibitors of Staphylococcus aureus NadD; purified NadD enzyme, colorimetric absorbance read-out; inhibition, % at 20 µM; 0.78% of 360,000 active; in the data active = inhibition above about 26%
Neddylation inh = inhibitors of human cullin neddylation. P61081+Q13564. TR-FRET cullin neddylation, biochemical. inhibition, % at 25 µM. 0.58% of 360,000 active; in the data active = inhibition above about 36%
HGIII-sPLA2 inh = Blocks human group III sPLA2 activity; Q9NZ20; QFRET BODIPY PC-A2 liposome hydrolysis, fluorescence; inhibition, % at 12.2 µM; 0.56% of 370,000 active; AID 743126;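 active = inhibition above mean plus 3 SD of compounds lying within the high and low control bounds, cut at about 19% in these data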
Target sequence (Q9NZ20 whole entry, looked up): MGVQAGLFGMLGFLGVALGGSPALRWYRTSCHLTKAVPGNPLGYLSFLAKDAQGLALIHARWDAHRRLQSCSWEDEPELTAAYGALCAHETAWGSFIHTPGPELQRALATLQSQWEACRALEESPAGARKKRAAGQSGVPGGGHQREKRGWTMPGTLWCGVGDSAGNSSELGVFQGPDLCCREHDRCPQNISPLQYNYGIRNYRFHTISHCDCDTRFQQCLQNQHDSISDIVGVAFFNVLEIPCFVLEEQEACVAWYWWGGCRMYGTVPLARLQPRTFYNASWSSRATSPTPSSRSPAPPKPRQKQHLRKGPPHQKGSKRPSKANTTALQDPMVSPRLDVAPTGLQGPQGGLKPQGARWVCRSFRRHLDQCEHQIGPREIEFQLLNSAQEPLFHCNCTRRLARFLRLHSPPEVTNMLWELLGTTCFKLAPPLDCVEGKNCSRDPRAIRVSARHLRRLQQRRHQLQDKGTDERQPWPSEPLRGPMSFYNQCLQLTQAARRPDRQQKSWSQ
ARNT-TACC3 inh = disrupts binding between human ARNT and TACC3; AlphaScreen His-ARNT PAS-B/GST-TACC3 binding, luminescence; TACC3 fragment carries E629A point mutation; inhibition, % at 9.99 µM; Q9Y6A5; 0.66% of 390,000 active;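 active = mean inhibition of replicates at least 50% and at least half of replicates each reaching 50%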
DAGLB inh = blocks human DAGLB lipase activity | Q8NCG7 | HEK293T DAGLB membrane lysate, EnzChek fluorogenic substrate | inhibition, % at 5.17 µM | 0.059% of 340,000 active | AID 504411; in the data active = inhibition above about 34%
Of the large screens only hits and unclear results are named; the others gave an inactive call; ! = a repeat was not active. Compounds with a hit are over-represented: about 2% of the library has one in this group of screens.

O=C(C[C@@H]1CC[C@H](NC(=O)c2ccncc2)[C@@H](CO)O1)NCC1CCCCC1	none (no result: NadD block, Neddylation inh, HGIII-sPLA2 inh, DAGLB inh)
O=C(O)c1cc2ccc3cccc4ccc(c1)c2c34	Neddylation inh 52
O=C(Cc1ccc(Cl)c(Cl)c1)NNC(=S)NCC1CCCO1 (configuration not stated)	none
O=C(Nc1ccc2oc(-c3ccccc3Cl)nc2c1)c1ncn[nH]1	ARNT-TACC3 inh 49.9
CCNC(=O)C[C@@H]1C=C[C@H](NS(=O)(=O)c2ccc(F)cc2)[C@H](CO)O1	none (no result: NadD block, Neddylation inh, HGIII-sPLA2 inh, DAGLB inh)
Nc1c(C(=O)NC2CC2)c2nc3ccccc3nc2n1-c1ccc2c(c1)OCO2	Neddylation inh 50
Cc1cccc(N=Nc2ccc(O)c3ncccc23)c1	none
Cc1noc(NS(=O)(=O)c2ccc(NC(=O)CSc3nnc4c(n3)[nH]c3ccccc34)cc2)c1C	ARNT-TACC3 inh 70.6
CNC(=S)N/N=C/c1ccc(-c2ccc(C(=O)O)cc2)o1	Neddylation inh 47.8
C=CCc1c(C)nc(C)nc1N/N=C/c1ccccc1O	ARNT-TACC3 inh 64.3
O=[N+]([O-])c1cccc(C=NNc2ccc3ccccc3n2)c1O	ARNT-TACC3 inh 72
O=C1c2ccccc2C(=O)c2c(NCc3cccnc3)cccc21	none
C[C@@H]1CN([C@H](C)CO)S(=O)(=O)c2ccc(C#CC(C)(C)O)cc2O[C@H]1CN(C)C	none (no result: NadD block, Neddylation inh, HGIII-sPLA2 inh, DAGLB inh)
O=C(Nc1ccc(N2CCOCC2)c(Cl)c1)c1ncn[nH]1	ARNT-TACC3 inh 58.1
C#CCn1c(=NC(=O)c2ccc(S(=O)(=O)N3CCc4ccccc4C3)cc2)sc2cc(S(N)(=O)=O)ccc21	NadD block 47.4 (no result: HGIII-sPLA2 inh)
CC(C)C[C@H]1CNC(=S)N1CC1CCCN1C[C@H](Cc1ccc(O)cc1)N1C[C@H](Cc2ccccc2)N(CC2CCCCCC2)C1=S (some centres not stated)	none
Cc1occc1C(=O)N/N=C/c1sc(N2CCOCC2)nc1-c1ccccc1	none (no result: ARNT-TACC3 inh)
O=C(CSc1ccc2nnc(-c3cccnc3)n2n1)Nc1ccccc1C(F)(F)F	Neddylation inh 48
COc1ccccc1-n1c(SCC(=O)NC2CCS(=O)(=O)C2)nc2cc([N+](=O)[O-])ccc21 (configuration not stated)	none
C[C@@H]1CN([C@H](C)CO)C(=O)Cc2cc(NC(=O)c3ccncc3)ccc2O[C@H]1CN(C)CC1CCCCC1	none (no result: NadD block, Neddylation inh, HGIII-sPLA2 inh, DAGLB inh)
COc1ccccc1NS(=O)(=O)c1cc([N+](=O)[O-])ccc1N/N=C/c1sc(N2CCOCC2)nc1-c1ccccc1	NadD block 36.6
O=C(C1CCC1)N1CCCCN2[C@H](CO)[C@@H](c3ccc(C#CC4CCCC4)cc3)[C@H]2C1	none (no result: NadD block, Neddylation inh, HGIII-sPLA2 inh, DAGLB inh)
COc1cnc(-c2ccccn2)nc1Oc1ccc(Cl)c2ccccc12	ARNT-TACC3 inh 17
Cc1ccccc1OCC(=O)Nc1ccccc1N1CCC(C)CC1	ARNT-TACC3 inh 45
Cc1ccc(-c2cc(C(=O)NN=Cc3ccc(F)cc3)[nH]n2)cc1C	none (no result: NadD block, Neddylation inh, ARNT-TACC3 inh, DAGLB inh)
CC1CC(C)CN(C(=O)COC(=O)CN2C(=O)c3ccccc3C2=O)C1 (configuration not stated)	none
O=C(O)c1ccc(N/N=C/c2cc3cc4c(cc3nc2Cl)OCCO4)cc1	Neddylation inh 37.0
O=C(CCN1CCCCC1)N[C@H]1CC[C@@H](CCNC(=O)c2cc(Cl)cc(Cl)c2)O[C@H]1CO	none (no result: NadD block, Neddylation inh, HGIII-sPLA2 inh, DAGLB inh)
Cc1[nH]n(-c2ccccc2)c(=O)c1/C=N/NC(=O)c1cccc([N+](=O)[O-])c1	ARNT-TACC3 inh 30.7
CCCC(=O)Nc1ccc2c(c1)C(=O)N(C)[C@H]1CC[C@@H](CC(=O)NCC3CCCCC3)O[C@@H]1CO2	none (no result: NadD block, Neddylation inh, HGIII-sPLA2 inh, DAGLB inh)
O=C(/C=C/c1cn(-c2ccccc2)nc1-c1ccccc1)Nc1ccc(C(=O)O)cc1	none
COc1cc(/C=C(\CCC(=O)O)c2nc3ccccc3s2)ccc1OCC(=O)Nc1c(Cl)cccc1Cl	Neddylation inh 43.7
O=C([C@H]1[C@H](CO)[C@H]2Cn3c(cccc3=O)[C@H]2N1CCC(F)(F)F)N1CCCCC1	ARNT-TACC3 inh active (no result: NadD block, Neddylation inh, HGIII-sPLA2 inh, DAGLB inh)
CCN(CC)CCC(c1ccc(N(C)C)cc1)c1c(OC)cc(OC)c2c(-c3ccccc3)cc(=O)oc12 (configuration not stated)	ARNT-TACC3 inh 39
CC1=NN(c2ccccc2)C(=O)/C1=C\C=C1\N(C)c2ccccc2C1(C)C	none
